Test results reported in PubChem BioAssay (NCATS).
“And” between values parts separate entries of the source, which are not always exact repeats. Identical values can stand only once. Records with an inconclusive call do not appear. A call without a number means that no potency is given here. The source made the active and inactive calls. Unless noted, the call rests on the fitted dose curve; in most records, active means well fitted curve in the direction sought with a large enough effect; inconclusive means small, poorly fitted or top-dose-only effect, or another doubt; inactive means no such curve, though single readings can be large; an effect the other way counts as inactive or inconclusive.

Legend:
[1] = Validation screen for small molecules that induce genotoxicity in human embryonic kidney (HEK293T) cells expressing luciferase-tagged ELG1 (AID 493106)
Outline: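 HEK293T cells expressing luciferase-tagged ELG1 were exposed to compound or DMSO vehicle for 16 hr at 37 °C, 5% CO2. Genotoxic stress raises ELG1 levels, so increased luciferase signal after ONE-Glo addition and 30 min at room temperature marks hits.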

[2] = target: Thyrotropin-releasing hormone receptor (Homo sapiens) (UniProt P34981); assay: qHTS for Small Molecule Agonists and Allosteric Enhancers of Human TRH Receptor: Validation Screen for Agonists (AID 493127;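 active means calcium activation more than 3 SD above the typical response in the agonist read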;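 further: intracellular calcium rise by fluo-8 fluorescence before TRH EC20 addition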); conditions: TRH receptor agonist cell assay; at 2 µM; stronger effect = higher value
Outline: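 TRHR-expressing cells were plated overnight in serum-containing medium, then loaded with fluo-8 calcium dye at room temperature for 30 min–1.5 h. After a 10 s baseline, compound was pin-transferred and calcium fluorescence (ex 480/em 530) read kinetically for agonist response.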

[3] = Nrf2 qHTS screen for inhibitors: Validation (AID 493153; active means well fitted inhibition curve with a large enough effect in the main read-out, with a control signal flat, not every such curve was filed as active; further: potency means the concentration at half of the fitted maximal effect); conditions: Potency: luciferase luminescence; viability change: measured here: cytotoxicity max response
Outline: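 A549 cells carrying an ARE-driven firefly luciferase reporter, in 5% FBS OPTI-MEM, were treated with compounds in concentration-response for 18-24 h at 37°C. Viability was read by CellTiter-Fluor fluorescence, then Nrf2 activity by luciferase luminescence.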

[4] = Validation screen for small molecules that induce DNA re-replication in SW480 colon adenocarcinoma cells (AID 504364)
Outline: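 SW480 cells seeded at 250 per well were exposed to compound or DMSO for 48 hr at 37 C, 5% CO2, then stained with Hoechst for 40 min. DNA content per nucleus was imaged (405 nm ex, 500-530 nm em).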

[5] = target: Peptidyl-prolyl cis-trans isomerase NIMA-interacting 1 (Homo sapiens) (UniProt Q13526); assay: qHTS Validation Assay to Find Inhibitors of Pin1 (AID 504536; active means well fitted inhibition curve with a large enough effect in the polarisation, with a control signal flat, not every such curve was filed as active; the % refers to the polarisation)
Outline: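 Fluorescence polarization competition: compounds (titration) displace HiFluor-488-labeled Pin1-1b peptide from Pin1 (0.3 uM final) in pH 7.5 HEPES buffer with DTT, 10 min at room temperature; %Activity normalized to no-enzyme wells, curves fitted.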

[6] = target: Ubiquitin carboxyl-terminal hydrolase 1 (Homo sapiens) (UniProt O94782); assay: Inhibitors of USP1/UAF1: Pilot qHTS (AID 504865); further: nearly all actives have a fitted effect of over 35% in size; further: potency means the concentration at half of the fitted maximal effect
Outline: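 1nM USP1/UAF1 + cpd, 15 min RT; start w/ Ub-Rho 150nM final; kinetic FL 480/540 nm, 6 reads q60 s. Buffer 50mM HEPES pH 7.8, 0.5mM EDTA, 1mM TCEP, 0.01% Tween-20, 0.1 mg/ml BSA.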

[7] = qHTS for Inhibitors of ATXN expression: Validation of Cytotoxic Assay (AID 588349)
Outline: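 HEK293 cells were dosed with titrated compounds for 72 hr at 37 degrees C. Viability was read by CellTiter Glo luminescence, with intracellular ATP as the marker of cell survival.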

[8] = qHTS for Inhibitors of Cell Surface uPA Generation: Validation Assay (AID 493164);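 further: RAW 264.7 macrophage cells exposed to compound for 18 h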
Outline: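 RAW 264.7, 4000 cells/well, o/n plating; cpd 7-pt 1:5 dilution 2.45 nM–38.3 uM final; 18 h, 37 C/5% CO2; ATP-Lite, 5 s luminescence exposure.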

[9] = target: Galactokinase (Homo sapiens) (UniProt P51570); assay: qHTS Validation Assay for Inhibitors of Human Galactokinase (GALK) (AID 493189)
Outline: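 Luminescence from leftover ATP (Kinase-Glo Plus, 10 min) served as read-out after a 1 h room-temperature reaction of 5 nM GALK, 100 uM galactose and 35 uM ATP at pH8.0.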

[10] = target: Phosphoglycerate kinase, glycosomal (Trypanosoma brucei brucei) (UniProt P07378); assay: qHTS Validation Assay to Find Inhibitors of Phosphoglycerate Kinase (AID 504547)
Outline: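 Inhibition of the enzyme is judged by a Kinase-Glo Plus luminescent signal following a one-hour incubation at room temperature. Because 1,3-BPG is unstable, it is made in situ by GAPDH at 100nM final; no-PGK wells define the baseline.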

[11] = target: phosphoglycerate mutase (Leishmania major) (UniProt Q4Q090); assay: qHTS Validation Assay to Find Inhibitors of Phosphoglycerate Mutase (AID 504548);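 further: end-point luminescence from Kinase-GloPlus after the PGAM reaction; series mostly up to about 58 µM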
Outline: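 L. major PGAM (1.25nM final) was added to substrate buffer and pinned compound, incubated 45 minutes at room temperature, then Kinase-GloPlus added; luminescence read after 10 minutes. Buffer: 100 mM TEA pH 7.6, 5 mM MgCl2, 0.01% Tween-20.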

[12] = target: Glucocorticoid receptor (Homo sapiens) (UniProt P04150); assay: qHTS assay for small molecule agonists of glucocorticoid receptor signaling (AID 588532; active means well fitted curve in the direction sought with a large enough effect in the signal ratio, with a control signal flat; the % refers to the signal ratio); conditions: HeLa MMTV-bla, beta-lactamase ratio, agonist, 18 h; stronger effect = higher value; percent of dexamethasone control, DMSO zero
Outline: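 Agonist-mode qHTS: GRE-driven beta-lactamase in HeLa cells exposed 18 h to titrated compounds (up to 92 uM), then CCF4 ratio read after 2 h at RT; Hill-fitted EC50, efficacy relative to 0.1 uM dexamethasone.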

[13] = target: DNA dC->dU-editing enzyme APOBEC-3G (Homo sapiens) (UniProt Q9HC16); assay: qHTS for inhibitors of Vif-A3G interactions: Validation (AID 588379)
Outline: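 HeLa cells stably expressing Vif and A3G-eYFP, 700 cells/well, incubated overnight at 37 deg C, then exposed to compound overnight at 37 deg C. Inhibition of Vif-mediated degradation read as increased yellow fluorescence (Ex 488/Em 500-530) by laser-scanning cytometry.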

[14] = target: ATPase family AAA domain-containing protein 5 (Homo sapiens) (UniProt Q96QE3); assay: Validation screen for small molecules that inhibit ELG1-dependent DNA repair in human embryonic kidney (HEK293T) cells expressing luciferase-tagged ELG1 (AID 493107);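 further: cells co-treated with the DNA-damaging agent 5-fluorouridine alongside compound; series mostly up to about 46 µM; inhibitors lower the ELG1-luciferase luminescence signal; nearly all actives have a fitted effect of over 70% in size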
Outline: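 HEK293T cells expressing luciferase-tagged ELG1 were co-treated with 5-fluorouridine and compound or DMSO for 16 hr at 37 °C, 5% CO2. Luciferase activity was then read with ONE-Glo after 30 min at room temperature; suppressed signal indicates blocked ELG1 function.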

[15] = target: Estrogen receptor (Homo sapiens) (UniProt P03372); assay: qHTS assay for small molecule agonists of estrogen receptor alpha signaling (AID 588514; calls by dose curve; further: nearly all actives have a fitted effect of over 70% in size)
Outline: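 ER-alpha-UAS-bla GripTite HEK 293 cells in medium with 2% charcoal/dextran-treated FBS were treated with compound titrations at 37 C for 18 hrs; beta-lactamase reporter read by CCF4 fluorescence after 2 hrs at RT.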

[16] = target: Bile acid receptor (Homo sapiens) (UniProt Q96RI1); assay: qHTS assay for small molecule antagonists of farnesoid X receptor signaling (AID 588526; calls by dose curve)
Outline: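 Beta-lactamase reporter antagonist mode: HEK293T FXR-UAS-bla cells, titrated compound, CDCA stimulation, 16 h 37 C, CCF4 dye 2 h RT. Data normalized to CDCA 50 uM and DMSO; Hill-fit IC50.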

Sequence of Phosphoglycerate kinase, glycosomal (Trypanosoma brucei brucei) (P07378 whole entry, looked up): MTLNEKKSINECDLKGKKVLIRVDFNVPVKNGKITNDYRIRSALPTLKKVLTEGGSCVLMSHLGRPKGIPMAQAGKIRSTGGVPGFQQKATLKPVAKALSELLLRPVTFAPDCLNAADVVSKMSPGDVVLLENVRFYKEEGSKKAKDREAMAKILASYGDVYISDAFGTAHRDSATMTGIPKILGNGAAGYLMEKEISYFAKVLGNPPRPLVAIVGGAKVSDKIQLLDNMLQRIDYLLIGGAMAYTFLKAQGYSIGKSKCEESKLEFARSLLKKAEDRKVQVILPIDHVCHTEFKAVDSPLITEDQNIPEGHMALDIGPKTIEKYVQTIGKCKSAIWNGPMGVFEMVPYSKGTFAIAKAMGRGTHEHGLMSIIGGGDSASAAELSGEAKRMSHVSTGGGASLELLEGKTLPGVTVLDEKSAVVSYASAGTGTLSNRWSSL
Sequence of phosphoglycerate mutase (Leishmania major) (Q4Q090 1-553): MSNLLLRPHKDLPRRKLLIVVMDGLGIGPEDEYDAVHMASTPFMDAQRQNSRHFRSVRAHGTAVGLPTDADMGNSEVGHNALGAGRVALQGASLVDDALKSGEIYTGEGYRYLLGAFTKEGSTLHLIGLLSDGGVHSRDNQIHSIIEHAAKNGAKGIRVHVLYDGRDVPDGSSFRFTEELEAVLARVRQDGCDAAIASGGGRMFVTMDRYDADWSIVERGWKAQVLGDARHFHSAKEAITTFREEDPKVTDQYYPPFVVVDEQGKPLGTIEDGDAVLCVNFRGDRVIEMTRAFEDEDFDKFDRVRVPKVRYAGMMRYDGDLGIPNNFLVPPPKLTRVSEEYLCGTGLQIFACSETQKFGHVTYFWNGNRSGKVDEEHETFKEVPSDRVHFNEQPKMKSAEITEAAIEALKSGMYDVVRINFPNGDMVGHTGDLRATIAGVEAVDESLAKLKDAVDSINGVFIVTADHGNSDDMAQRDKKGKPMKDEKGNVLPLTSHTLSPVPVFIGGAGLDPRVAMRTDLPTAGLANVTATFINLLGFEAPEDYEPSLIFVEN
Sequence of ATPase family AAA domain-containing protein 5 (Homo sapiens) (Q96QE3 whole entry, looked up, the tested form may be a part): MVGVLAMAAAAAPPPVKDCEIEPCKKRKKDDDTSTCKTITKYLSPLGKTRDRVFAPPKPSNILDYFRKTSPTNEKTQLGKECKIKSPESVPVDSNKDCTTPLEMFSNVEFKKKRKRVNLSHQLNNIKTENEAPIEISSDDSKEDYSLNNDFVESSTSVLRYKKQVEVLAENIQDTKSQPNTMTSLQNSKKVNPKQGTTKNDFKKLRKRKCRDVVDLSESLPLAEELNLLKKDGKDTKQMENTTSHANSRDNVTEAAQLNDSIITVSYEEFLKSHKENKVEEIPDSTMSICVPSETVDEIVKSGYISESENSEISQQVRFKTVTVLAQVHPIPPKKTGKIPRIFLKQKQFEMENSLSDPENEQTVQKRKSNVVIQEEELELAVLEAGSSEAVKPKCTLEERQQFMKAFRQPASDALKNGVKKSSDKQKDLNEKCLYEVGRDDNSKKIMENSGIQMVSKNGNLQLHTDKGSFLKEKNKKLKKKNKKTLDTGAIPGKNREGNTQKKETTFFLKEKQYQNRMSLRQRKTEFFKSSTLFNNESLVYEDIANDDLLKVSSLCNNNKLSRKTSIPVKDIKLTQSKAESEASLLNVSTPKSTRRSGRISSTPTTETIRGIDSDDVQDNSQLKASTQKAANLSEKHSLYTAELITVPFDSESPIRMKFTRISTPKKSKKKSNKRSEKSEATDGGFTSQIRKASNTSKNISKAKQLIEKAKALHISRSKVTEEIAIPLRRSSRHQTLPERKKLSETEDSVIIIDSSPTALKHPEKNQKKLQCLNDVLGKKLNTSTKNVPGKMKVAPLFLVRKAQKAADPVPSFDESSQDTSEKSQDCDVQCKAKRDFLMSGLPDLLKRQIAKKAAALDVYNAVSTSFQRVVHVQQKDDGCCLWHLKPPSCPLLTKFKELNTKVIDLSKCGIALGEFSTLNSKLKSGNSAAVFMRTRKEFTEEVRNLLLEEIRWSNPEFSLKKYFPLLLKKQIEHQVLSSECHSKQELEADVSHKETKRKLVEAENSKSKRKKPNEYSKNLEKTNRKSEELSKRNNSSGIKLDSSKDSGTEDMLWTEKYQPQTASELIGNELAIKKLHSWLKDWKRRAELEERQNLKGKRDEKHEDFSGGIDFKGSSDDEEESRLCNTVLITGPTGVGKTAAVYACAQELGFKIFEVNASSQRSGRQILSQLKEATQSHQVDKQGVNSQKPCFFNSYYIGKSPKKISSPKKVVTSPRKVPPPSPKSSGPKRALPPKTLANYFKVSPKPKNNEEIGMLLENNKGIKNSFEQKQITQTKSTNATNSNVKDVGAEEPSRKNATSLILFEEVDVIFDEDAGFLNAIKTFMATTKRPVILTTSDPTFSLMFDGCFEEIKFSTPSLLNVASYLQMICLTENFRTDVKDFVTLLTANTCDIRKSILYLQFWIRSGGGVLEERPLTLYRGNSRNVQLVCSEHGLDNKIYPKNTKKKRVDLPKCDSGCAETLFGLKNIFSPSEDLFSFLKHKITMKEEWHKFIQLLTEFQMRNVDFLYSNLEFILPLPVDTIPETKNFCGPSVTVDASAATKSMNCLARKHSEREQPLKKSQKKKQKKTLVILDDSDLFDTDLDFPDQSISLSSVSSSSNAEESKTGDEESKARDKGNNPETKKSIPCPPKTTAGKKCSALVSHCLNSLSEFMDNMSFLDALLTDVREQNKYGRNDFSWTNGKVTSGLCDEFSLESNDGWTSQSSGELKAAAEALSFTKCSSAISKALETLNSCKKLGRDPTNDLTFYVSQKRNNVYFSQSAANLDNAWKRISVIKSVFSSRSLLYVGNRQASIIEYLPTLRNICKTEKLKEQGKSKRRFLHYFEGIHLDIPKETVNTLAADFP
Sequence of Bile acid receptor (Homo sapiens) (Q96RI1 whole entry, looked up): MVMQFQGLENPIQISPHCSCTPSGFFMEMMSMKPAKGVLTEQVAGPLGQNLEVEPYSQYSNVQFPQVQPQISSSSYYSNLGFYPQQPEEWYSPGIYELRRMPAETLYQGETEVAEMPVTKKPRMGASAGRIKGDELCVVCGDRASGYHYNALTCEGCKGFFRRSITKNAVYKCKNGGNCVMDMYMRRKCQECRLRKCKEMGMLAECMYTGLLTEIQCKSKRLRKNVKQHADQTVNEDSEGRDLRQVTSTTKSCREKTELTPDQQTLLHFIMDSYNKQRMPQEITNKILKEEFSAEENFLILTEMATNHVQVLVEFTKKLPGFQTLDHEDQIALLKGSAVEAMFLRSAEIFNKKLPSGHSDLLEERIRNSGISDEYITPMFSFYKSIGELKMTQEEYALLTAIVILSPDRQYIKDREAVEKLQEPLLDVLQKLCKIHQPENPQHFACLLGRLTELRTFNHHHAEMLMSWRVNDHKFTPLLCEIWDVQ
Sequence of Glucocorticoid receptor (Homo sapiens) (P04150 whole entry, looked up): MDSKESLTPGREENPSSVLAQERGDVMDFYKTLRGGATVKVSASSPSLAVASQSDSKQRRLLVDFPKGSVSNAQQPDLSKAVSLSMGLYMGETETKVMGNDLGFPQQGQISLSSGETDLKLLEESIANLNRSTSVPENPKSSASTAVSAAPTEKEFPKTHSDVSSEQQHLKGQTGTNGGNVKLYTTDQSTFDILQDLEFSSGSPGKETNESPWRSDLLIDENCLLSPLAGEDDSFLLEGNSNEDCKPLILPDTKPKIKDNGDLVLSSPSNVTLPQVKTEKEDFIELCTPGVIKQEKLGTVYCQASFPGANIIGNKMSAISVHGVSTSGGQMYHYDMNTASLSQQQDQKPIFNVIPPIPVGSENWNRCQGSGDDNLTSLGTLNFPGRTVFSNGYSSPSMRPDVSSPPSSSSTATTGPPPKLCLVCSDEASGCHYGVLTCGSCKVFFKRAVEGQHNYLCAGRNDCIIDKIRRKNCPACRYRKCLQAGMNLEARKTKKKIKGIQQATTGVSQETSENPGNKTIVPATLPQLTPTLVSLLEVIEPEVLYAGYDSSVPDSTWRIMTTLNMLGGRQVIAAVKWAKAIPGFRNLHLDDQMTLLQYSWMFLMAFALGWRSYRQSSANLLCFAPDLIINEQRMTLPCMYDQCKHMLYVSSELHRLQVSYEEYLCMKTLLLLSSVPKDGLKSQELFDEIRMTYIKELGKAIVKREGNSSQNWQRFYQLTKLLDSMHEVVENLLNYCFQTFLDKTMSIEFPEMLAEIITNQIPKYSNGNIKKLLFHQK
Sequence of Ubiquitin carboxyl-terminal hydrolase 1 (Homo sapiens) (O94782 whole entry, looked up): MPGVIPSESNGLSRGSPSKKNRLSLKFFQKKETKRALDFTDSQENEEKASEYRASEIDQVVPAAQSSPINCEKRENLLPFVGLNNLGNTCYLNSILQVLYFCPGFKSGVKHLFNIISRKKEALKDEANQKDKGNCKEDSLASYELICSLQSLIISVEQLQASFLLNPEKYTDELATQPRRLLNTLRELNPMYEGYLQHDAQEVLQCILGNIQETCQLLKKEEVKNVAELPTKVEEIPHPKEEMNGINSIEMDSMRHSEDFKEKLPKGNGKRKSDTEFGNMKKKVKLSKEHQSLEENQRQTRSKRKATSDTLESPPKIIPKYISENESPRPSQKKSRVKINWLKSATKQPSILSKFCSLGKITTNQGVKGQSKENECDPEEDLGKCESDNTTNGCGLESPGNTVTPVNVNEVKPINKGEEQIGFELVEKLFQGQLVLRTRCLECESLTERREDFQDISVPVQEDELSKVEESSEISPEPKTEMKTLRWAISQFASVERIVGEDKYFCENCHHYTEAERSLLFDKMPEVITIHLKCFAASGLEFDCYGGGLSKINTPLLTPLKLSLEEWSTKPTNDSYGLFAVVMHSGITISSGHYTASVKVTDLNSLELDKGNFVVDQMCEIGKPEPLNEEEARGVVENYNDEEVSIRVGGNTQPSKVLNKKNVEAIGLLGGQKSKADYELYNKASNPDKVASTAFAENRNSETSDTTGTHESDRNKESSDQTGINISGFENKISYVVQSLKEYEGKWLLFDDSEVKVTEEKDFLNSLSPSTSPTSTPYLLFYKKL
Sequence of Peptidyl-prolyl cis-trans isomerase NIMA-interacting 1 (Homo sapiens) (Q13526 whole entry, looked up): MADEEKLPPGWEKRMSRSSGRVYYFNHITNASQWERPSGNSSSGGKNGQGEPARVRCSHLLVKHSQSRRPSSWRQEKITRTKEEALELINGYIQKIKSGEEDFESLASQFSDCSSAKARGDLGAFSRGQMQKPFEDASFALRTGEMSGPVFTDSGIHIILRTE

SMILES | Potency [1] | activation [2] | Potency [3] | viability change [3] [%] | Potency [4] | Potency [5] | Potency [6] | outcome [7] | outcome [8] | Potency [9] | Potency [10] | outcome [11] | activation [12] | outcome [13] | Potency [14] | outcome [15] | Potency [16]
CN1CCN2c3ccccc3Cc3ccccc3C2C1 (centres undefined) | inactive | -4.88% (inactive) | inactive | -3.01 | inactive | inactive | inactive | inactive |  |  |  |  |  |  |  |  | 
COc1ccccc1N1CCN(CC(O)COc2cccc3ccccc23)CC1 (centres undefined) | inactive |  | inactive | -28.8 | inactive | inactive |  |  | inactive | inactive | inactive | inactive |  |  |  |  | 
CC#C[C@]1(O)CC[C@H]2[C@@H]3CCC4=CC(=O)CCC4=C3[C@@H](c3ccc(N(C)C)cc3)C[C@@]21C | inactive |  | 23.1 µM (active) | -7.52 |  | inactive | inactive |  | inactive |  | inactive | inactive | -13.5% (inactive) |  |  |  | 
CN(C)CCCN1c2ccccc2CCc2ccc(Cl)cc21 | inactive | 1.88% (inactive) | inactive | -5.04 | inactive | inactive | inactive |  | inactive | inactive | inactive |  |  | inactive |  |  | 
CC[C@@]1(O)C(=O)OCc2c1cc1n(c2=O)Cc2cc3c(CN(C)C)c(O)ccc3nc2-1 |  |  |  |  |  |  | 79.4 µM (active) |  |  |  |  |  |  |  |  |  | 
COc1ccccc1OCCNCC(O)COc1cccc2[nH]c3ccccc3c12 (centres undefined) | inactive |  | inactive | -0.159 |  | inactive | inactive |  | inactive |  | inactive | inactive |  |  |  |  | 
Cn1ccc2cc3c(cc21)CCN3C(=O)Nc1cccnc1 |  | 0.875% (inactive) | inactive | -2.16 | inactive | inactive |  | inactive | inactive | inactive | inactive | inactive |  | inactive | inactive |  | 
Cn1c(=O)c2[nH]cnc2n(C)c1=O |  | 0.688% (inactive) | inactive | 0.231 | inactive | inactive |  | inactive | inactive | inactive | inactive | inactive |  |  | inactive | inactive | inactive
CCC1(c2ccccc2)C(=O)NCNC1=O |  |  | inactive | 0.001 | inactive | inactive | inactive | inactive | inactive | inactive | inactive | inactive | -1.52% (inactive) and -4.43% (inactive) | inactive | inactive |  | inactive
Cc1cnc(C(=O)NCCc2ccc(S(=O)(=O)NC(=O)NC3CCCCC3)cc2)cn1 | inactive |  | inactive | -0.248 | inactive | inactive |  | inactive | inactive |  | inactive | inactive |  |  |  |  | 
